# CF NFkB block: blocks PAF-induced NF-kB reporter in cystic fibrosis cells; hit rate 0.86% among 360,000; AID 588850; KKLEB NF-kB-GFP reporter, GFP fluorescence overnight; inhibition, % at 5 µM;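 active = at least 50% inhibition at 5 µM, scaled per plate between neutral and stimulator controls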;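 also: PAF is a Pseudomonas aeruginosa culture filtrate used as stimulus; plate controls were PAF-stimulated DMSO wells for no effect and unstimulated DMSO wells for full effect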
# Mdm2-MdmX inh: inhibitors of human Mdm2/MdmX interaction; hit rate 3% among 330,000; AID 485346; SaOS-2 split-luciferase Mdm2/MdmX complementation, luminescence; inhibition, % at 8 µM;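 active = inhibition of at least 50% at 8 µM in the primary screen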
# ABHD5-PLIN5 inh: blocks binding of human ABHD5 to perilipin-5; inhibition, % at 4 µM; hit rate 0.78% among 360,000; Split G. princeps luciferase complementation, luminescence, 4 h; Q00G26+Q8WTS1; AID 602281;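 active = inhibition above the mean inhibition across every tested compound plus 3 SD, cut at about 22% in these data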;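 also: 0% = DMSO only wells and the 100% control is not disclosed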
# Target sequence (Q00G26 whole entry, looked up): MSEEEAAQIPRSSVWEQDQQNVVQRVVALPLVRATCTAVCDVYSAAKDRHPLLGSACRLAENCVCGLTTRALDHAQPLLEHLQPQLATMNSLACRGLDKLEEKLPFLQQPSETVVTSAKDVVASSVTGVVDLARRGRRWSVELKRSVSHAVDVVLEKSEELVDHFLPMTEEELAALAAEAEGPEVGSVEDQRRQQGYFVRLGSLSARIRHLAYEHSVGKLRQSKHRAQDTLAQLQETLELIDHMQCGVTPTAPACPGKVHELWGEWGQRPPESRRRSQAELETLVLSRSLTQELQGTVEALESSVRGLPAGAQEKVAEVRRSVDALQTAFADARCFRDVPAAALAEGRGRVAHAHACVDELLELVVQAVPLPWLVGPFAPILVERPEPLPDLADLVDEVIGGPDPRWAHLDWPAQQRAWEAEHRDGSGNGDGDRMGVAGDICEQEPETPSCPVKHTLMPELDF
# Target sequence (Q8WTS1 whole entry, looked up): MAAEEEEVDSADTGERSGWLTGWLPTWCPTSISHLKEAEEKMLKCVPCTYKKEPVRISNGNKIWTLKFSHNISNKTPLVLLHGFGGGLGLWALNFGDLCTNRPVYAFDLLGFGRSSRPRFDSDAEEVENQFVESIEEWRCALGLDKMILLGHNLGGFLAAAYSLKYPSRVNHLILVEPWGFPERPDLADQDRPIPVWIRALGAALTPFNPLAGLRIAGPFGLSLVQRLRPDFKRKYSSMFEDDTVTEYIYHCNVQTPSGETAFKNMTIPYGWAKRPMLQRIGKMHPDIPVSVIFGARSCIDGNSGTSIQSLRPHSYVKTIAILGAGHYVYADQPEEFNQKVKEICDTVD
# HIF-2a block: HIF-2a inhibition; 786-0 RCC cells HIF-2a reporter, luciferase luminescence, overnight; inhibition, % at 18.8 µM; hit rate 0.72% among 360,000; AID 624352;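 active = inhibition of the luminescence signal of 40% or more relative to plate controls, in a single-dose primary screen at 18.75 µM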
# Peg3 prom inh: Peg3 promoter activity inhibition; HeLa PEG-Prom luciferase reporter, luminescence, overnight; inhibition, % at 20 µM; hit rate 1.7% among 360,000;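 active = inhibition of at least 50% at 20 µM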
# KKLEB cytotox: counter-screen for CF NF-kB inhibitors: cytotoxicity; hit rate 0.36% among 360,000; KKLEB CF airway cells viability, ATPlite luminescence, overnight; hits give low values; cells stimulated with P. aeruginosa culture filtrate; activity change (cytotoxicity), % at 5 µM;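 active = corrected activity change at or below -50% at 5 µM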
# Mdm2-MdmX conf: confirmation of human Mdm2/MdmX interaction inhibitors | AID 489028 | inhibition, % at 8 µM | hit rate 55% among 10,000 | Mdm2-MdmX binding, luminescent assay | shares compounds with Mdm2-MdmX inh; in the data active = inhibition above about 40%
# Full FLuc ctr: inhibits full-length luciferase, flagging false Mdm2/MdmX hits; shares compounds with Mdm2-MdmX inh; SaOS-2 full-length luciferase counterscreen, luminescence; inhibition, % at 8 µM; hit rate 77% among 6,200;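 active = mean inhibition at 8 µM reaching about 37%, which flags the compound as non-specific, limit read from the data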;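 also: p53-null SaOS-2 cells with luciferase driven by a doxycycline-inducible promoter; compound on cells about two nights before reading with doxycycline added after day one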
# Numbers without * were called inactive; / = no result shown. An excerpt weighted towards active compounds, which were near 4.6% of everything screened.
SMILES,CF NFkB block,Mdm2-MdmX inh,ABHD5-PLIN5 inh,HIF-2a block,Peg3 prom inh,KKLEB cytotox,Mdm2-MdmX conf,others
CCCCn1c(N)c(C(=O)NCCN2CCOCC2)c2nc3ccccc3nc21,-5.2,4.3,1.3,17.3,9.4,-5.5,/,
CCN(CC)c1ccc(CNCCc2ccc(F)cc2)cc1,8.5,36.6,6.1,21.2,63.7*,-8.1,/,
C=CCN1CC[C@]23c4c5ccc(O)c4OC2C(=O)CC[C@@]3(O)C1C5 (some centres not stated),-4.6,-15.6,1.8,-2.6,-1.8,4.3,/,
CC/C=C/CC(=O)N[C@@H](c1ccccc1)[C@@H](O)C(=O)O[C@H]1C[C@@]2(O)[C@@H](OC(=O)c3ccccc3)C3[C@](C)(C(=O)[C@H](OC(C)=O)C(=C1C)C2(C)C)[C@@H](O)C[C@H]1OC[C@@]31OC(C)=O (some centres not stated),5.3,69.2*,3.9,-35.9,0.6,-18.0,67.2*,Full FLuc ctr=47.6*
Cc1nc2ccccc2c(=O)n1/N=C/c1cc(Br)cc(Br)c1O,16.2,17.0,5.2,20.5,32.6,12.6,/,
CNC(=O)C[C@H]1CC[C@@H]2NC[C@H](O)COC[C@H]2O1,/,/,-18.7,-2.5,/,/,/,
CCOC(=O)CC(SP1(=S)OCC2(CC=CCC2)CO1)C(=O)OCC (configuration not stated),-9.8,/,8.1,0.1,-1.8,-2.8,/,
COC(=O)C1=C(c2ccc(-c3ccccc3)c(F)c2)C[C@@H]2CC[C@H]1N2C(=O)NCCOc1ccccc1Cl,23.3,42.1,4.9,15.7,26.7,-16.9,/,
CCOC(=O)c1cccc(-[n+]2c(-c3ccccc3)cc(-c3ccccc3)cc2-c2ccccc2)c1,3.3,88.7*,11.5,-8.8,26.5,-5.2,50.2*,Full FLuc ctr=33.2
Cc1c2ccncc2c(C)c2c1[nH]c1ccccc12,83.1*,98.5*,10.0,-8.9,101.5*,10.5,92.2*,Full FLuc ctr=1.6
CNC(=O)c1cccn(Cc2ccc(C(F)(F)F)cc2)c1=O,-68.8,56.3*,-3.5,-26.7,-0.3,-20.4,26.3,
CC(C)(O)/C=C/C(=O)[C@](C)(O)C1[C@H](O)C[C@@]2(C)C3CC=C4C(C[C@H](O)[C@@H](O)C4(C)C)[C@]3(C)C(=O)C[C@]12C (some centres not stated),71.2*,97.8*,12.1,30.5,61.2*,-75.0*,93.7*,Full FLuc ctr=7.0
C[C@]12CCC3C(CCC4=CC(O)CC[C@@]43/C=N/O)C1(O)CCC2C1=CC(=O)OC1 (some centres not stated),80.7*,58.4*,-2.1,30.7,104.9*,-62.5*,72.0*,Full FLuc ctr=18.7
Cn1c(O)c(C=Nc2ccc(Br)cc2)c(=O)n(C)c1=O,-9.1,-0.2,1.4,-36.4,-28.3,6.8,/,
COC(=O)C1=C(c2ccc(OCc3ccccc3)cc2)C[C@@H]2CC[C@H]1N2C(=O)NCc1ccc(F)cc1,-0.6,/,-2.8,-18.0,19.2,3.3,/,
COc1cc2c3cc1Oc1c(OC)c(OC)cc4c1[C@H](Cc1ccc(cc1)Oc1cc(ccc1O)C[C@H]3N(C)CC2)N(C)CC4,9.5,96.7*,12.7,16.9,70.2*,-8.3,56.9*,Full FLuc ctr=29.8
O=C(O)Cn1cc(/C=C2\C(=O)NC(=O)N(c3ccc(Br)cc3)C2=O)c2ccccc21,-4.5,14.2,21.5,11.1,9.1,-3.9,/,
NS(=O)(=O)c1ccc(-c2ccc(C=C3C(=O)NC(=S)NC3=O)o2)cc1,/,-12.6,/,/,/,/,/,
Cc1ccccc1-n1c(O)c(/C=C2/C(c3ccccc3)=Nc3ccccc32)c(=O)[nH]c1=O,31.1,56.8*,9.3,63.5*,-42.6,-10.9,62.6*,Full FLuc ctr=66.3*
CCCCCn1c(=O)c(C(=O)Nc2ccccn2)c(O)c2ccccc21,2.7,53.9*,3.5,14.2,20.3,-0.2,19.2,
CCOC(=O)[C@]12Cc3ccccc3[C@H]1N(CCC(=O)OC)C(=O)c1cc(OC)ccc12,/,/,11.3,15.1,/,/,/,
CC1CCCC(C)N1/N=C/c1c[nH]c2ccc(Br)cc12 (configuration not stated),10.3,52.0*,6.0,23.0,21.9,3.9,26.8,
Cc1cccc(-n2c(O)c(/C=C3/C(c4ccccc4)=Nc4ccccc43)c(=O)[nH]c2=O)c1,46.4,53.6*,2.5,-105.8,-56.7,-7.9,57.0*,Full FLuc ctr=35.8
CN1CCN(Cc2cn(C)c3ccccc23)CC1CCO (configuration not stated),-16.9,/,1.4,17.4,-36.0,5.7,/,

# Bioassay records: PubChem, several laboratories
